Reference: PubChem BioAssay (NCATS)
Records with an inconclusive call do not appear. Where a call stands in place of a potency, no number is given. Calls of active or inactive are those of the source. The call rests on the fitted dose curve; in most records, active means well fitted cell-killing curve with a large enough effect; inconclusive means small, poorly fitted or top-dose-only effect; inactive means no such curve, though single readings can be large or run the other way.

Assay: qHTS of pediatric cancer cell lines to identify multiple opportunities for drug repurposing: Primary screen for NB1643 cells (AID 1347099); further: nearly all actives have a fitted effect of over 50% in size
Conditions: NB1643 neuroblastoma viability, CellTiter-Glo luminescence, 48 h; series mostly up to 46 µM
From the text: Drug repurposing or repositioning has been offered as a strategy for drug development in oncology programs. This approach has special potential for childhood cancers and other rare or orphan diseases, where the expected return on new drug development has been a disincentive to pharmaceuticals. […] In this project we exploit the poly-pharmacology of drugs to discover new indications via phenotypic screening of a panel of 19 well-characterized cell lines derived from solid tumors seen in children and adolescents. The goal is to identify approved drugs with previously unrecognized anticancer properties that has the potential to reveal new mechanisms and biological processes involved in carcinogenesis or drug resistance. We employed a titration-based paradigm (quantitative high-throughput screening or qHTS), where all compounds were tested at multiple concentrations for their effect on cell viability. Concentration-response curves (CRCs) were derived directly from the primary screen, and both potency and efficacy values were used to identify compounds with robust bioactivity profiles. We screened the NIH Chemical Genomics Center (NCGC) Pharmaceutical Collection (NPC) and Mechanism Interrogation Plate (MIPE) small molecule collections of approved and investigational compounds against these cell lines; and measured metabolically active cells after 48 hours of compound treatment as a proxy for cell viability. […] Assay Submitter: Nathalia J. Martinez, National Center for Advancing Translational Sciences, National Institutes of Health, Rockville, MD, USA; email: natalia.martinez@nih.gov Shen, M et al. Quantitative high-throughput phenotypic screening of pediatric cancer cell lines identifies multiple opportunities for drug repurposing. Oncotarget 2017 Dec 19;9(4):4758-4772. PMID 29435139.
The cells were obtained from University of North Carolina (UNC), Pediatric Preclinical Testing Program (PPT), and Coriell Institute (CI). qHTS cell viability assay: Cells were assayed in growth media at a density of 500-1,000 cells/well. Five microliters of cells were dispensed into 1,536-well, white, solid-bottom, TC-treated plates (Greiner Bio One) using a multidrop dispenser and incubated at 37 degrees C, 5% CO2, under a humidified atmosphere for 5 hours. Twenty-three nanoliters of compounds and controls (neutral control DMSO or positive control bortezomib at final concentration of 2.3 µM) were subsequently transferred by Kalypsys pintool. For primary screens, the MIPE collection was tested at 11-point dilutions (final concentrations range from 0.78 nM to 46 µM) and the NPC collection at 8-point dilutions (final concentrations range from 0.59 nM to 46 µM). Compounds tested in follow-up screens were assayed at 11-point dilutions. Cells were incubated for 48 hours, followed by addition of 3 µL of CellTiter-Glo (Promega). After a 15 min incubation at room temperature, samples were analyzed for luminescence intensity using a ViewLux High-throughput CCD imager equipped with clear filters.
Potency means the concentration at half of the fitted maximal effect.

Row | Structure (SMILES) | Potency
1 | NC(N)=Nc1nc(CSCC/C(N)=N/S(N)(=O)=O)cs1 | inactive
2 | C[C@H]1[C@H](NC(=O)C(=NOC(C)(C)C(=O)O)c2csc(N)n2)C(=O)N1S(=O)(=O)O | inactive
3 | CCC(=O)NC[C@H](Cc1ccc(OCCc2nc(-c3ccccc3)oc2C)cc1)NC(C)=CC(=O)c1ccc(C(F)(F)F)cc1 | 13.2 µM (active)
4 | CN[C@@H](C)C(=O)N[C@H]1CN(C(=O)CC(C)C)CC[C@H]2CC[C@@H](C(=O)NC(c3ccccc3)c3ccccc3)N2C1=O | inactive
5 | O=c1cc(CN2CCOCC2)occ1OCCCCCSc1ccnc2cc(C(F)(F)F)ccc12 | inactive
6 | CCCCC1C(=O)N(c2ccccc2)N(c2ccccc2)C1=O | inactive
7 | COc1cc2ncnc(Nc3ccc(F)c(Cl)c3)c2cc1OCCCN1CCOCC1 | 34 µM (active)
8 | Cc1cccc(Nc2nc(-c3ccncc3)cs2)c1 | inactive
9 | Cc1ccccc1C(C(=O)NC1CCCCC1)N(C(=O)Cn1ccnc1C)c1cccc(F)c1 (stereo not given) | inactive
10 | CCC(=O)O[C@]1(C(=O)CO)CC[C@H]2[C@@H]3CCC4=CC(=O)CC[C@]4(C)[C@@H]3CC[C@@]21C | inactive
11 | COc1cc2nc(-c3ccc(N4CCN(C)CC4)cc3)nc(NCCN3CCOCC3)c2cc1OC | 1.87 µM (active)
12 | OC[C@@H](O)[C@H](O)[C@H](O)[C@@H](O)CO | inactive
13 | COc1ccc(-n2c(C)c([N+](=O)[O-])c3ccc(O)cc32)cc1 | 5.9 µM (active)
14 | C[N+](C)(C)CCCCCC[N+](C)(C)C | inactive
15 | CC(=NNC(=S)N1CCC1)c1ccccn1 | 0.001 µM (active)
16 | Cc1cc(OCCCc2c(C(=O)O)n(Cc3cccnc3)c3c(-c4c(COc5ccc(N6CCN([S+](C)(=O)[O-])CC6)cc5)nn(C)c4C)cccc23)cc(C)c1Cl | 23.5 µM (active)
17 | CC(C)(C)c1ccc(C(O)CCCN2CCC(C(O)(c3ccccc3)c3ccccc3)CC2)cc1 (stereo not given) | inactive
18 | CC(C)(C)c1cc(C(=O)O)c(NC(=O)Nc2ccc3[nH]ncc3c2)s1 | 23.5 µM (active)
19 | CN(C)c1cc(NC(=O)CNC(C)(C)C)c(O)c2c1C[C@@H]1C[C@H]3[C@H](N(C)C)C(=O)C(C(N)=O)=C(O)[C@@]3(O)C(=O)C1=C2O | inactive
20 | COCCOC(=O)C1=C(C)NC2=C(C(=O)CC(c3ccccc3OC)C2)C1c1cccc(O)c1 (stereo not given) | 20.9 µM (active)

Row | Structure (SMILES) | Potency
21 | C=CCc1ccc(O)c(-c2ccc(O)c(CC=C)c2)c1 | inactive
22 | CO[C@H]1C[C@@H]2CC[C@@H](C)[C@@](O)(O2)C(=O)C(=O)N2CCCC[C@@H]2C(=O)O[C@H]([C@H](C)C[C@@H]2CC[C@H](OP(C)(C)=O)[C@H](OC)C2)CC(=O)[C@H](C)C=C(C)[C@@H](O)[C@@H](OC)C(=O)[C@H](C)C[C@H](C)C=CC=CC=C1C | inactive
23 | COc1cccc(-c2cc(=O)c3ccccc3o2)c1N | 20.9 µM (active)
24 | Clc1ccc(Cn2c(CN3CCCC3)nc3ccccc32)cc1 | inactive
25 | c1ccc2c(Cc3c[nH]c4ccccc34)c[nH]c2c1 | 4.18 µM (active)
26 | C[C@H](NC(=O)C(=O)Nc1ccccc1C(C)(C)C)C(=O)N[C@@H](CC(=O)O)C(=O)COc1c(F)c(F)cc(F)c1F | 9.35 µM (active)
27 | NS(=O)(=O)c1ccc(NC2=CC(=O)c3ccccc3C2=O)cc1 | 18.7 µM (active)
28 | O=c1cc(N2CCOCC2)oc2c(-c3cccc4c3sc3ccccc34)cccc12 | 5.26 µM (active)
29 | C[C@@H](O)[C@H]1C(=O)N2C(C(=O)O)=C(S[C@@H]3CN[C@H](C(=O)N(C)C)C3)[C@H](C)[C@H]12 | inactive
30 | CN(C)CCC(c1ccccc1)c1ccccn1 (stereo not given) | inactive
31 | CO[C@H]1C[C@@H]2CC[C@@H](C)[C@@](O)(O2)C(=O)C(=O)N2CCCC[C@@H]2C(=O)O[C@H]([C@H](C)C[C@@H]2CC[C@H](OC(=O)C(C)(CO)CO)[C@H](OC)C2)CC(=O)[C@H](C)C=C(C)[C@@H](O)[C@@H](OC)C(=O)[C@H](C)C[C@H](C)C=CC=CC=C1C | 23.5 µM (active)
32 | C=C1C(=O)OC2C=C(C)CCC=C(C)CCC12 (stereo not given) | 23.5 µM (active)
33 | O=C(O)C(O)Cc1ccc(O)c(O)c1 (stereo not given) | inactive
34 | NC1=N[C@@]2(c3cc(NC(=O)c4ccc(F)cn4)ccc3F)COC[C@@H]2CS1 | inactive
35 | O=C1C[C@@H](c2ccc(O)cc2)Oc2cc(O)cc(O)c21 | inactive
36 | NC[C@@H]1O[C@@H](O[C@H]2[C@@H](O)[C@H](O[C@@H]3[C@@H](O)[C@@H](N)C[C@H](N)[C@H]3O[C@H]3O[C@H](CN)[C@@H](O)[C@@H](O)[C@H]3N)O[C@H]2CO)[C@H](N)[C@@H](O)[C@@H]1O | inactive
37 | CCn1cc(C(=O)O)c(=O)c2ccc(C)nc21 | inactive
38 | COc1ccc(Cc2ccc(NC(N)=O)cc2)cc1-c1cccc(Cl)c1 | 16.6 µM (active)
39 | CC(=Cc1ccccc1)C=C1SC(=S)N(CC(=O)O)C1=O | inactive
40 | N#CC(=C(N)Sc1ccccc1N)C(C#N)=C(N)Sc1ccccc1N | 20.9 µM (active)
